Measurements published in PubChem BioAssay AID951 (NMMLSC, 2007).
Out of some 190,000 compounds screened, about 140 (0.074%) were called active. Rule as the data show it: active = inhibition above about 40%. For the sample, actives were picked, then their nearest neighbours and some compounds at random.

target: Bcl-2-like protein 10 (Homo sapiens) (UniProt Q9HD36); assay: inhibitors of Bim-Bcl-B binding, primary screen, biochemical, multiplexed, human Bcl-2 family (AID 951); details: bead-based flow cytometry, Bim peptide-Bcl-B binding; at 10 µM; active compounds read high;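 also: 0% = tracer peptide without compound and 100% = reference inhibitor peptide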
Sequence (Q9HD36 whole entry, looked up): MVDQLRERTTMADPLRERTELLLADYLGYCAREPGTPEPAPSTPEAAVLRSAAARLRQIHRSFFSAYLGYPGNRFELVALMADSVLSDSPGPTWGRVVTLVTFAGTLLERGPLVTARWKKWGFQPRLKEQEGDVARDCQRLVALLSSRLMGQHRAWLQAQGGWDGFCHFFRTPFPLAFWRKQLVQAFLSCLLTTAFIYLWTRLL

inhibition, active:
CC(C)(C)C(=O)NC(NC(=S)Nc1ccc(S(N)(=O)=O)cc1)C(Cl)(Cl)Cl (stereo not drawn) 49%

inhibition, inactive:
O=C(CSC1CC(=O)N(CCc2ccccc2)C1=O)Nc1ccc(Cl)cc1 (stereo not drawn) -5%
CCNC(=O)CC1C(=O)N(c2ccc(F)cc2)C(=O)N1Cc1cccs1 (stereo not drawn) -6%
Cn1c(SCC(=O)NC2CCCCC2)nnc1-c1ccc(N)cc1 -4%
CN(C)N(C)C(=O)C(O)(c1ccccc1)c1ccccc1 -2%
NC(=O)Cn1nc([N+](=O)[O-])nc1Oc1ccc(Br)cc1 -1%
COc1ccc(/C=C2\SC(=S)N(CC(=O)NNC(=O)c3ccncc3)C2=O)cc1 -1%
CCn1cc(C(=O)NCCCN2CCCCCC2)c(=O)c2cc(S(=O)(=O)N3CCc4ccccc4C3)ccc21 -12%
CCCn1nc(C(=O)Nc2ccc3nc(C)sc3c2)c2ccccc2c1=O -7%
CC(C)(C)c1ccc(/C=C2\SC(=O)N=C2N)cc1 -3%
CC1(C)CC(N(Cc2ccccc2)C(=O)Cc2ccccc2)CCO1 (stereo not drawn) -3%
O=C(c1ccc(Cl)c([N+](=O)[O-])c1)N1CCN(c2ccccc2)CC1 -4%
O=C(NNC(=S)NCCCN1CCOCC1)c1ccncc1 -2%
OC(COCc1ccco1)CN1CCN(c2ccccc2)CC1 (stereo not drawn) -4%
O=C(Nc1ccc(F)cc1)C1CCN(C(=O)c2ccc([N+](=O)[O-])cc2)CC1 6%
O=C(N/N=C/c1ccco1)c1ccc(NC(=O)C2CC2)cc1 -4%
COc1ccc(Br)cc1C(=O)Nc1cccc(C)c1C -7%
CC(Cc1cccs1)NC(=O)c1cccc(Cl)c1 (stereo not drawn) -4%
COc1ccc(C2CC(c3ccccc3)=NN2C(=O)COC(=O)COc2ccccc2)cc1 (stereo not drawn) -5%
CS(=O)(=O)c1ccc2nc(NC(=O)c3ccc(Cl)nc3)sc2c1 -2%
CC(C)(C)C(=O)CSc1nc2ccccc2o1 -4%
COc1cccc(-c2ccc(C#N)c(SCC(=O)NCCc3ccc(Cl)cc3)n2)c1 -12%
COc1ccccc1C1CC(=O)n2c(nc(-c3ccccc3)c2-c2ccccc2)S1 (stereo not drawn) -4%
C[C@@H]1CC[C@]2(O[C@@H](CCO)C[C@H](O)[C@H]2O)O1 -5%
Cc1ccccc1NC(=O)CSC1=NCCN1 -6%
CC(NC(=O)c1cccc2ccccc12)c1ccc2c(c1)CCCC2 (stereo not drawn) 6%
CN(C)c1ccc(/C=N/N(Cc2ccccc2)c2ccccc2)cc1 -3%
CCOC(=O)c1sc2nc(C)nc(Nc3ccc(OC)c(OC)c3)c2c1C 2%
